SARS 3CLpro inh – SARS-CoV 3CLpro protease inhibition. hit rate 0.14% among 290,000. P0C6X7. recombinant SARS-CoV 3CLpro, quenched FRET peptide cleavage. inhibition, % at 6 µM; in the data active = inhibition above about 12%
TcdB inh – blocks C. difficile toxin B glycohydrolase activity. inhibition, % at 9.99 µM. P18177. TcdB glycohydrolase enzymatic assay, plate reader. AID 652162. hit rate 0.24% among 350,000; in the data active = inhibition above about 10%
SSB-PriA inh – inhibitors of Klebsiella pneumoniae PriA binding to SSB C-terminal tail. inhibition, % at 33 µM. hit rate 0.6% among 430,000. AID 1272365. AlphaScreen SSBct-PriA binding, biotinylated peptide; in the data active = inhibition mostly above about 37%, no sharp cut-off; inactive = mostly below about 20%;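 also: plate controls were negative control peptide for no effect and reference peptide for full effect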
BH1578 lux ind – induces V. cholerae light production without autoinducers; V. cholerae BH1578 lux reporter, luminescence, 6 h; activation, % at 18.7 µM; hit rate 0.16% among 350,000; AID 588436; in the data active = activation mostly above about 9.7%, no sharp cut-off
CCHF vOTU inh – blocks the CCHF virus ovarian tumor domain protease; hit rate 0.55% among 370,000; inhibition, % at 11.5 µM; CCHFV vOTU protease, Pep-AMC fluorescence; AID 651958; in the data active = inhibition above about 30%; also: 0% = vehicle wells with enzyme and 100% = no enzyme wells
VHR inh abs – DUSP3 (human) phosphatase inhibition | P51452 | hit rate 0.52% among 290,000 | recombinant VHR phosphatase, pNPP absorbance | inhibition, % at 13.3 µM; in the data active = inhibition above about 50%
Target sequence (P51452 whole entry, looked up): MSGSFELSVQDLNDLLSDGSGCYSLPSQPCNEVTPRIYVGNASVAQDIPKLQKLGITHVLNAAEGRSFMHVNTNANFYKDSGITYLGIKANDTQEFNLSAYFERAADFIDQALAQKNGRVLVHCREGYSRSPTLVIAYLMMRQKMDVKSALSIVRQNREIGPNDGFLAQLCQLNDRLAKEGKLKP
* marks the source's active call; other numbers are inactive results; i = inactive; / = no result given; + = active, no number; ! = repeats disagree. In the library only some 1.3% were active in any assay of this set; here they are far more common.

SMILES	SARS 3CLpro inh	TcdB inh	SSB-PriA inh	BH1578 lux ind	CCHF vOTU inh	VHR inh abs
O=C(Nc1cc(F)ccc1F)C1CCN(Cc2nc(-c3ccccc3)no2)CC1	/	/	-4	/	/	/
NCCNC(=O)c1c(NC(=O)c2ccccc2)sc2c1CCCC2	-1	1	14	0	7	54*
Cc1nn(S(=O)(=O)c2ccccc2[N+](=O)[O-])c(C)c1Sc1ccccc1	/	/	37*	/	/	/
CCOC(=O)c1nnn(-c2nonc2N)c1-c1cccc2ccccc12	-2	/	-10	i	3	-6
Cc1ccc(C)c(OCC(=O)Nc2cc(C(=O)O)cc(C(=O)O)c2)c1	2	-1	-6	-2	6	53*
Cc1cccc2sc(N(Cc3ccccc3)C(=O)C3CCCN(S(C)(=O)=O)C3)nc12 (stereo unspecified)	/	/	0	/	/	/
CC1=NN(CCC#N)C(=O)/C1=C\c1ccc(N(C)C)cc1	/	/	-4	/	/	/
CCN(CC)C(=S)SC1=C(Cl)CS(=O)(=O)C1	/	/	98*	/	/	/
CNC(=O)c1ccsc1NC(=O)Cc1ccccc1	/	/	6	/	/	/
CN1CCN(C(=S)c2cn(Cc3cccc(F)c3)c3ccccc23)CC1	1	2	25	-1	9	33
S=C(NCCCN1CCOCC1)Nc1ccc(Nc2ccccc2)cc1	2	5	8	-1	0	13
COc1ccc(NC(=O)CSc2nccn2Cc2ccccc2)cc1	-3	0	46*	i	-1	-10
O=C(c1nnn(Cc2ccccc2F)c1-c1ccncc1)N1CCc2ccccc2C1	/	/	-3	/	/	/
O=S(=O)(c1ccc(Cl)cc1)N1CCN(CC(O)Cn2c3ccccc3c3ccccc32)CC1 (stereo unspecified)	/	/	8	/	/	/
CCOc1ccc(S(=O)(=O)N2C3C=CCC2CC3)cc1C (stereo unspecified)	/	/	-16	/	/	/
O=C(CSc1ccccn1)Nc1ccc2ccccc2c1	1	/	/	/	/	20
COc1cc(N2CCN(S(=O)(=O)c3ccc4cccc5c4c3CC5)CC2)nc(C)n1	/	/	-3	/	/	/
CCCCNC(=O)C1CCN(S(=O)(=O)N2CCOCC2)CC1	1	10*	-2	0	0	34
Cn1cccc1Cc1nnc(SCC(=O)Nc2ccccc2F)n1-c1ccccc1	/	/	37*	/	/	/
Cc1cccc(C)c1Nc1n[nH]c(=S)s1	/	3	/	0	6	/
CC1(C)CC(NS(=O)(=O)c2ccc(Cl)cc2)CC(C)(C)N1	1	0	-8	i	-5	54*
COc1cc2ccccc2cc1C(=O)N(CCN(C)C)c1nc2c(C)cccc2s1	-11	3	41*!	0	16	-12
c1ccc(-c2nc(NC3CCCCC3)c3ccccc3n2)nc1	/	/	57*	/	/	/
COc1cccc(NC(=O)CSc2ccc(-c3ccccn3)nn2)c1	/	/	76*	/	/	/
CSc1nc2sc3c(c2c(=O)n1C)CCC3	2	0	3	i	-10	-4
SMILES	SARS 3CLpro inh	TcdB inh	SSB-PriA inh	BH1578 lux ind	CCHF vOTU inh	VHR inh abs
Cc1coc2c(C)c3oc(=O)cc(-c4ccccc4)c3cc12	6	/	-11	i	2	/
Cc1cc(C(F)(F)F)nc(CCNC(=O)Nc2ccc3c(c2)OCO3)n1	/	/	44*	/	/	/
NNC(=O)c1[nH]c2ccccc2c1-c1ccccc1	5	0	102*	0	-9	-16
CN(C)C(CNC(=O)Cc1cccs1)c1ccsc1 (stereo unspecified)	/	/	7	/	/	/
CN(C)CCCN(C(=O)c1ccc(S(=O)(=O)N(C)Cc2ccccc2)cc1)c1nc2c(F)cccc2s1	7	1	39*!	0	6	14
O=c1c(NCc2ccc(F)cc2)nccn1-c1ccc(Br)cc1	/	/	-2	/	/	/
O=C(CCNc1ccc(Cc2ccncc2)cc1)c1ccc([N+](=O)[O-])cc1	2	-1	47*	0	10	-8
Cc1ccsc1/C=N/NC(=O)c1nnn(-c2nonc2N)c1C	-8	-1	/	1	6	56*
CC1=NN(CCC#N)C(=O)/C1=C/c1ccc(N(C)C)cc1	-4	2	2	i	4	60*
COc1ccccc1NC(=O)N(CCN(C)C)Cc1cc2cc(C)ccc2[nH]c1=O	-1	/	4	i	1	52*
CN(C)[C@@H](CNC(=O)C1(c2ccccc2)CCOCC1)c1cccs1	/	/	-14	/	/	/
COc1ccc(OC)c(/C=C2\SC(=S)N(NS(=O)(=O)c3ccccc3)C2=O)c1	2	-1	-2	i	25	-10
COc1cccc(/C=N/NC(=O)CSc2cccc3cccnc23)c1	0	3	+	2	-8	12
CCN(CC(=O)Nc1ccc(NC(C)=O)cc1)C(=O)C(c1ccccc1)c1ccccc1	1	1	-8	0	2	51*
COc1ccc(NC(=O)CSc2nc3ccccc3n2-c2ccccc2)c([N+](=O)[O-])c1	3	-4	42*	i	18	5
O=C(NCCS(=O)(=O)N1CCN(Cc2ccccc2)CC1)c1cccs1	/	/	8	/	/	/
CCc1ccccc1NC(=O)C1CCCN(c2ncccn2)C1 (stereo unspecified)	0	1	-8	0	-6	50*
O=S(=O)(Nc1ccc(-c2ccc3nnc(-c4ccccn4)n3n2)cc1)c1ccccc1F	/	/	101*	/	/	/
CCOc1ccc(C(=O)Nc2nnc(-c3ccc(Cl)s3)o2)cc1	/	/	-1	/	/	/
Cc1nn(S(=O)(=O)c2ccccc2)c(C)c1Sc1ccc([N+](=O)[O-])cc1	7	/	19	-4	8	21
CCOC(=O)c1cc(C)nc(SC)c1C#N	-2	-1	-9	-1	5	-14
S=c1nc(-c2ccc(Cl)cc2)[nH][nH]1	-3	12*	4	-1	-4	9
COc1ccc(S(=O)(=O)N(C)CC(=O)N2CCCC2)cc1OC	-3	1	-13	0	2	53*
COc1ccc(CCNc2cc(C)[nH]c(=O)c2)cc1OC	3	1	-1	8	-18	60*
Cc1ccc(-n2nnnc2CNC(=O)c2cc([N+](=O)[O-])ccc2Cl)cc1C	/	/	-6	/	/	/
SMILES	SARS 3CLpro inh	TcdB inh	SSB-PriA inh	BH1578 lux ind	CCHF vOTU inh	VHR inh abs
CCc1cccc(Nc2nc(C)cc(=O)n2CC(=O)Nc2cccc(SC)c2)c1	/	/	-28	/	/	/
CC(C)CNC(=O)c1c(F)c(F)c(F)c(F)c1F	5	10*	-6	1	4	-11
Cc1cc(C)c(S(=O)(=O)N2CCCCC2C(=O)O)c(C)c1 (stereo unspecified)	3	13*	4	i	-8	13
Cc1ccc(NC(=O)c2ccc(=O)n(C)n2)cc1F	/	/	-22	/	/	/
Cc1cccc(-c2nnc(NC(=O)c3ccn(C)n3)o2)c1	/	/	12	/	/	/
CCCN1C(=O)C(C)(C)COc2ccc(NC(=O)c3ccccc3C(F)(F)F)cc21	/	/	28	/	/	/
O=C(N/N=C/c1cccc2cccnc12)c1ccccc1O	-1	0	+	-6	15	5
COc1ccc2nc(-c3ccc(NC(=O)c4ccccc4C(F)(F)F)cc3)cn2n1	/	/	-8	/	/	/
FC(F)(F)c1ccc(CSc2nccn2-c2ccccc2)cc1	-1	/	48*	i	13	25

Compound activity deposited in PubChem BioAssay by several laboratories.
